TDP1 block: qHTS Assay for Inhibitors of Tyrosyl-DNA Phosphodiesterase (TDP1). recombinant TDP1, AlphaScreen DNA substrate cleavage. 350,000 compounds, 0.28% hits. Potency, µM (highest dose often 130 µM), without a hit: at the highest dose activity change, negative = inhibition, usual class: inhibitors. AID 485290, 2010; further: nearly all actives have a fitted effect of over 40% in size
Target sequence (Q9NUW8 whole entry, looked up): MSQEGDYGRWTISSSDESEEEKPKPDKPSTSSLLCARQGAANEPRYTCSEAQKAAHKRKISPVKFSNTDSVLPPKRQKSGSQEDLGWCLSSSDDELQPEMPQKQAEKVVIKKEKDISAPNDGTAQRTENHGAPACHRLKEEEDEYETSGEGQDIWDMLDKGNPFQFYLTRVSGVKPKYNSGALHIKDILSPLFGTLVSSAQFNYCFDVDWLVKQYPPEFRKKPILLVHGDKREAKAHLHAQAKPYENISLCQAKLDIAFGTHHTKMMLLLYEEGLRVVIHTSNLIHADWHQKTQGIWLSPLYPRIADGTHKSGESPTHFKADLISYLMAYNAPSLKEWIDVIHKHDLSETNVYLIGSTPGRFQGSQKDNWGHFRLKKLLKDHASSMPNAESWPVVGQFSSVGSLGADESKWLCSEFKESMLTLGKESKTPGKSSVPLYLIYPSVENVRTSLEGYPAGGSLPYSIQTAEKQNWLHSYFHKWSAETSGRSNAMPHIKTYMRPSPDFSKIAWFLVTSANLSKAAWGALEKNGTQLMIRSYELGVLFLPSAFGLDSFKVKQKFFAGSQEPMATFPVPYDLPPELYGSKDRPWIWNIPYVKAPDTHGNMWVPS
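Enzyme-compound mixtures sat 15 min at room temperature, followed by a 5 min reaction with 15 nM final substrate and 10 min with AlphaScreen beads. Recombinant human Tdp1 was used at 1 nM final.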
BLM helicase inh: qHTS Assay for Inhibitors of Bloom's syndrome helicase (BLM); RecQ-like DNA helicase BLM (Homo sapiens), P54132; recombinant BLM DNA unwinding, fluorescence dequenching; Potency, µM (top dose mostly 56.1 µM), for the others: top-dose activity change, negative = inhibition, usual class: inhibitors; 350,000 compounds, 0.2% hits; AID 2528, 2010;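 further: plate controls were vehicle for no effect and no enzyme for full effect; nearly all actives have a fitted effect of over 35% in size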
APE1 inh-1: qHTS Assay for Inhibitors of the Human Apurinic/apyrimidinic Endonuclease 1 (APE1). DNA repair nuclease/redox regulator APEX1 (Homo sapiens), P27695. recombinant APE1, TAMRA/BHQ-2 abasic DNA cleavage fluorescence. Potency, µM (series often up to 65.8 µM), inactives show at the top dose activity change, negative = inhibition, most hits filed as inhibitors. 350,000 compounds, 0.35% hits;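 further: plate controls were vehicle for no effect and reference inhibitor for full effect; nearly all actives have a fitted effect of over 55% in size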
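Step 1: APE1 (0.75 nM) with compound, 15 min RT. Step 2: add 50 nM fluorophore/quencher THF duplex. Step 3: three fluorescence reads 60 s apart (525/598 nm); read 3 minus read 1 = reaction progress.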
L3MBTL1 inh: qHTS Assay for the Inhibitors of L3MBTL1; Lethal(3)malignant brain tumor-like protein 1 (Homo sapiens), Q9Y468; AlphaScreen L3MBTL1–H3K9me1 peptide binding; Potency, µM (doses to about 57.1 µM), for the others: at the highest dose activity, negative = inhibition, most hits filed as inhibitors; 230,000 compounds, 0.66% hits; further: nearly all actives have a fitted effect of over 60% in size
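L3MBTL1 (50 nM) pre-complexed 30 min with biotinylated H3(1-15)K9me1 peptide (75 nM), then compounds added for 30 min at room temperature; AlphaScreen streptavidin donor/nickel chelate acceptor beads (10 ug/mL final) read after 30 min dark incubation.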
RECQ1 helicase: qHTS Assay for Inhibitors of RecQ-Like Dna Helicase 1 (RECQ1). 240,000 compounds, 0.54% hits. Potency, µM (series often up to 57.3 µM), for inactives: at the highest dose activity, negative = inhibition, hits mostly inhibitors. RECQ1 DNA unwinding, red fluorescence kinetic read;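 further: plate controls were vehicle for no effect and no enzyme for full effect; nearly all actives have a fitted effect of over 30% in size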
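RECQ1T1 50 nM; forked duplex (20 bp + 30-nt ss tails) 200 nM, ATP 2 mM final; pH 8.0, 2 mM MgCl2, 2.5 ug/ml poly(dI-dC); 15 min compound preincubation; discontinuous kinetic read over 2 h at RT.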
KDM4E inh: qHTS Assay for Inhibitors of Human Jumonji Domain Containing 2E (JMJD2E); Lysine-specific demethylase 4E (Homo sapiens), B2RXH2; JMJD2E catalytic domain, FDH-coupled NADH fluorescence (FDH is formaldehyde dehydrogenase); Potency, µM (top dose mostly 57.1 µM), inactives show at the top dose activity change, negative = inhibition, most hits filed as inhibitors; 230,000 compounds, 1.6% hits; active means well fitted inhibition curve with a large enough effect, not every such curve was filed as active; inconclusive means small, poorly fitted or top-dose-only effect, or another doubt; inactive means no such curve, though single readings can be large or run the other way;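 further: 0% = wells with enzyme and -100% = buffer wells without enzyme; nearly all actives have a fitted effect of over 50% in size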
APE1 dye cs: Counterscreen for APE1 Inhibitors: Fluorescent Dye Displacement Assay; Potency, µM (series often up to 28.5 µM), inactives show at the top dose activity change, negative = inhibition, usual class: inhibitors; 480 compounds, 7% hits; DNA fluorescent dye displacement counterscreen, fluorescence; shares compounds with APE1 inh-1;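 further: loss of thiazole orange fluorescence as the dye is displaced from duplex DNA; 0% = ThO with dsDNA and no compound and -100% = ThO without dsDNA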
EndoIV counter: Counterscreen for APE1 Inhibitors: qHTS Assay for Inhibitors of Endonuclease IV; Potency, µM (top dose mostly 27.1 µM), for inactives: top-dose activity change, negative = inhibition, usual class: inhibitors; shares compounds with APE1 inh-1; E. coli Endo IV, fluorogenic AP-site DNA cleavage; 560 compounds, 4% hits;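 further: plate controls were uninhibited enzyme wells for no effect and no enzyme buffer wells for full effect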
APE1 inh-2: Confirmation qHTS Assay for Inhibitors of the Human Apurinic/apyrimidinic Endonuclease 1 (APE1); shares compounds with APE1 inh-1; purified APE1, fluorogenic abasic-site DNA cleavage; Potency, µM (titrated, usually from 57.1 µM), without a hit: at the highest dose activity change, negative = inhibition, actives largely listed as inhibitors; 750 compounds, 44% hits; further: nearly all actives have a fitted effect of over 30% in size
APE1 FP inh: qHTS FP-Based Assay for Inhibitors of the Human Apurinic/apyrimidinic Endonuclease 1 (APE1). shares compounds with APE1 inh-1. APE1 binding to TAMRA-labelled double-stranded DNA, fluorescence polarization displacement. Potency, µM (titrated, usually from 28.5 µM), without a hit: top-dose activity, negative = inhibition, actives largely listed as inhibitors. 480 compounds, 7% hits. AID 2573, 2010
* hit, by the source's call; i = inactive; ? = inconclusive; . = not tested or not shown; ! = not active in a repeat; [ ] = another dose, or the depositor's remark. The full list was thinned out, with hits kept by preference. Unless noted, the call rests on the fitted dose curve; in most records, active means well fitted curve in the direction sought with a large enough effect; inconclusive means small, poorly fitted or top-dose-only effect, or another doubt; inactive means no such curve, though single readings can be large; an effect the other way counts as inactive or inconclusive. Unless noted, on the % scale 0 is the no-effect control and ±100 the full control effect; potency means the concentration at half of the fitted maximal effect.

SMILES	TDP1 block	BLM helicase inh	APE1 inh-1	L3MBTL1 inh	RECQ1 helicase	KDM4E inh	others
Cc1nn(C)cc1/C=N/NC(=O)Cn1cncn1	.	2%	-1%	-2%	-3%	4%
O=C(O)c1cccc(NC(=S)NC(NC(=O)c2cccc([N+](=O)[O-])c2)C(Cl)(Cl)Cl)c1 (stereo not given)	79µM*	-10%	?	.	0%	2%	APE1 inh-2=?
C=CCn1c(SCCC(=O)O)nnc1-c1cccs1	2%	6%	0%	9%	-2%	?
O=C(COc1ccc(/C=C\[N+](=O)[O-])cc1)N1CCOCC1	6%	0%	?	47%	32µM*	-30%
CC1OC(OCC2OC(Oc3c(-c4ccc(O)cc4)oc4cc(O)cc(O)c4c3=O)C(O)C(O)C2O)C(O)C(O)C1O (stereo not given)	-6%	-19%	3.5µM*	14µM*	?	0%	APE1 dye cs=?;EndoIV counter=0%;APE1 inh-2=3.2µM*;APE1 FP inh=-1%
Cn1cc(O)nc1NC(=O)Nc1cccc(Cl)c1	.	-1%	.	.	.	.
Oc1ccc(-c2cn3c(n2)SCC3)cc1	7%	1%	-3%	.	-9%	-2%
Cc1cc(C(=O)N/N=C/c2ccco2)n[nH]1	5%	0%	21%	31%	i	-4%
O=C(O)c1ccc(COc2ccccc2/C=C2/NC(=O)N(c3cccc(Cl)c3)C2=O)cc1	25µM*	20µM*	?	-6%	?	?	APE1 inh-2=16µM*
COc1c(-c2ccc(O)c(O)c2)oc2cc(O)cc(O)c2c1=O	-11%	11µM*!	?	.	18µM*!	14µM*	APE1 dye cs=?;EndoIV counter=59%;APE1 inh-2=?;APE1 FP inh=1%
O=c1cc(-c2ccccc2)oc2cc(O)c(O)c(O)c12	-3%	16µM*!	5.6µM*	16µM*	28µM*	13µM*	APE1 dye cs=1µM*;EndoIV counter=186%[57.1 µM];APE1 inh-2=0.63µM*;APE1 FP inh=18%[57.1 µM]
Cc1cc(C=O)c(C)n1-c1cccc(C(=O)O)c1	5µM*	4%	22µM*	25µM*	-18%	5%	APE1 dye cs=1%;EndoIV counter=3%;APE1 inh-2=16µM*;APE1 FP inh=2%
O=C(Cc1csc(N2CCOCC2)n1)N/N=C/c1ccc(O)c(O)c1O	?	-12%	2.2µM*	-16%	?	8.9µM*	APE1 dye cs=?;EndoIV counter=92%;APE1 inh-2=?;APE1 FP inh=4%

Assay outcomes deposited in PubChem by National Center for Advancing Translational Sciences (NCATS).
